Source: PubChem BioAssay
M1 antagonist: M1 muscarinic receptor (rat) antagonism; P08482; CHO-M1 cells, Fluo-4 calcium, ACh EC80 antagonist mode; hits give low values; B-score at 10 µM; 64,000 tested, 3.4% active; AID 628;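 active = calcium fluorescence response, raw or row-and-column corrected B-score, differing from the plate sample mean either way at a set confidence level, mostly lower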
M1 ag: agonists of M1 muscarinic receptor; CHO-M1 cells, Fluo-4 calcium fluorescence, agonist mode; hits give high values; B-score at 10 µM; 64,000 tested, 3% active; AID 626;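 active = fluorescence rise, raw or as B-score row- and column-corrected plate score, outside the 99.7% band of its plate's samples, either direction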
WNV protease inh: WNV NS2B-NS3 proteinase inhibition; P06935; AID 577; 65,000 tested, 0.18% active; z-score (test concentration not listed); WNV NS2B-NS3 protease, fluorogenic substrate Ex360/Em465; hits give low values; in the data active = z-score below about -3
Target sequence (P06935 1371-1501 limits assumed): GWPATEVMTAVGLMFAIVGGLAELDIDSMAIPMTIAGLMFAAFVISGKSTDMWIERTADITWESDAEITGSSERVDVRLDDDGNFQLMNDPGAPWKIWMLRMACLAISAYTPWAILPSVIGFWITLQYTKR
Target sequence (P06935 1502-1679 limits assumed): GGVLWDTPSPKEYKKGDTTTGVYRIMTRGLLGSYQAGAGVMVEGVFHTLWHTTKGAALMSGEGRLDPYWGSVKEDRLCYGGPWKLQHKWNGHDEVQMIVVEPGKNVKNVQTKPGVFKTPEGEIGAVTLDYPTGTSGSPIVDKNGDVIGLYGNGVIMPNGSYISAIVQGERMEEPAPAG
D1 mod: D1 dopamine receptor (human) allosteric modulation. P21728. HEK293 D1, CRE-luciferase, dopamine EC30 potentiation; actives deviate in either direction. B-score at 10 µM. 58,000 tested, 5.9% active;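 active = luminescence count or its row- and column-corrected plate score outside the 99.7% band of the plate's sample wells, on either side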
mHtt clearance: mutant huntingtin protein clearance. HeLa Exon1htt(103Q)mCFP, aggregate imaging; zero = plate's median compound well. AID 853. 47,000 tested, 0.42% active. inhibition, % at 1.5 µM;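 active = inhibition of aggregate fluorescence above about 70%, also judged a hit by eye on the cell image, limit read from the data, passing the limit was not always enough; inconclusive = no rule stated for this call; inactive = not judged a hit on image review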;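 note: cells exposed to compound for three days before fixation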
M1 agonist conf: confirmation of rat M1 muscarinic receptor agonists; shares compounds with M1 ag; CHO-M1 cells, Fluo-4 calcium fluorescence, agonist mode; actives lie on both sides; fluorescence change (max-min) at 10 µM; 1,700 tested, 19% active; AID 1488;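 active = fluorescence change differs from the solvent-only DMSO control mean at a set confidence level in both duplicate runs; inconclusive = differs from solvent-only control mean in just one of two runs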;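 note: an EC20 dose of acetylcholine follows compound addition during the same imaging run; raw fluorescence intensity difference in instrument units with no normalization to controls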
M4 agonist ctr: counter-screen for M1 agonists: activity at rat M4 receptor. CHO M4/Gqi5 cells, Fluo-4 calcium fluorescence, agonist mode; actives lie on both sides. shares compounds with M1 ag. 1,700 tested, 9% active. fluorescence change (max-min) at 10 µM. AID 1741;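 active = fluorescence change differing from the plate's solvent-only control wells at 99.7% confidence in both duplicates, whether higher or lower; inconclusive = differs from solvent controls in only one of two duplicates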
Active calls of the source: *; ? = inconclusive; · = not tested or not shown. The list is not random: actives were taken first. Their share in the collection is about 8.9%.

SMILES	M1 antagonist	M1 ag	WNV protease inh	D1 mod	mHtt clearance	M1 agonist conf	M4 agonist ctr
COc1ccccc1C(=O)Oc1cc(N)n(S(=O)(=O)c2ccc(C)cc2)n1	0.33	-0.82	-2.1	·	·	·	·
O=C(CSc1nnc(Cn2nnc3ccccc32)o1)N(Cc1ccc(F)cc1)c1ccccc1	-2.2	6.2*	1.8	·	38	-34*	-18
Cc1ccc(-c2cc(C(F)(F)F)n3ncc(C(=O)N4CCN(C)CC4)c3n2)cc1	0.54	0.38	-0.95	0.41	-24	·	·
O=C(NCc1ccco1)c1cnn2c(C(F)(F)F)cc(-c3ccccc3)nc12	0.012	-0.15	-0.0017	2	?	·	·
CCCCOC(=O)CCc1nc2ccccc2[nH]1	0.34	3.6*	-0.32	·	·	-14	-44
O=C(CSCc1nc2ccccc2[nH]1)N1CCN(c2cccc(Cl)c2)CC1	-1.7	8*	-0.26	-3.2	38	-22	-32
O=C1COc2ccc(C(=O)CSc3nnc(Cc4cccs4)n3-c3ccccc3)cc2N1	0.45	5.2*	0.11	1.1	·	5.3	-24
COc1cccc(NC(=O)c2cccs2)c1	-0.13	2.4*	-0.27	0.96	-10	?	?
COc1cc2[nH]c3c(N4CCN(c5ccccn5)CC4)ncnc3c2cc1OC	-1.3	8.5*	-0.54	-4.8*	0	-16	-51
Cc1cc(C)n2nc(C(=O)Nc3ccc4c(c3)OCO4)nc2n1	0.26	4.5*	-1.5	-0.0087	·	?	-52
Cc1ccc(CN2C(=O)CSc3ccc(C(=O)NCCN4CCOCC4)cc32)cc1	-0.85	-0.43	0.4	0.0013	·	·	·
CC(C)n1c(CCC(=O)O)ccc1-c1ccccc1	-0.041	-0.82	-0.02	-0.91	17	·	·
CN(Cc1ccccc1)S(=O)(=O)c1ccc(S(=O)(=O)N2CCN(CCC#N)CC2)cc1	-1.3	0.82	-0.25	1.2	·	·	·
COc1ccc(-c2nc(-c3ccccc3OC)no2)cc1OC	-1.3	1.4	-0.2	-0.042	-49	·	·
CCOc1ccc(C2C=C(c3ccccc3)Nc3ncnn32)cc1 (stereo not given)	-2.3	25*	1.3	·	0	202*	150
O=C(NCCN1CCOCC1)c1cc2sccc2n1Cc1ccc(F)cc1	-0.92	-0.83	0.3	-0.78	·	·	·
Cn1cccc1-c1nc2ccc(NC(=O)c3cccs3)cc2[nH]1	-0.64	8.5*	0.48	-0.78	-62	?	-48
Cc1cccnc1NC(=O)Nc1cccc(C(F)(F)F)c1	-0.74	1.8	-0.63	1.3	·	·	·
CC(OC(=O)c1cccc(NS(C)(=O)=O)c1)C(=O)Nc1ccc(N2CCOCC2)cc1 (stereo not given)	-0.086	-0.57	0.94	1	43	·	·
Cc1ccc2nc3c(cc(C(N)=S)c(=N)n3CCCOC(C)C)c(=O)n2c1	-0.19	-0.39	-0.9	0.57	-15	·	·
CC(C)C(=O)N(Cc1ccccc1)c1ccccn1	·	·	·	·	36	·	·
CCN(CC)CCN1C(=O)c2ccccc2NC1c1ccccc1F (stereo not given)	·	·	·	·	-25	·	·
Cc1cc(S(=O)(=O)N2CCN(Cc3ccc4c(c3)OCO4)CC2)cc(C)c1N1CCCC1=O	0.85	3.3*	0.73	-4.6*	·	-18	-40
O=C(COC(=O)c1c2c(nc3ccccc13)CCCC2)Nc1ccc2c(c1)OCO2	-2*	13*	-1.4	-0.11	54	?	-16
O=C(c1cc2c(=O)oc3ccccc3c2s1)N1CCN(c2ncccn2)CC1	·	·	-0.11	0.71	·	·	·
SMILES	M1 antagonist	M1 ag	WNV protease inh	D1 mod	mHtt clearance	M1 agonist conf	M4 agonist ctr
COc1ccc(S(=O)(=O)NCCCCNS(=O)(=O)c2ccc(OC)cc2)cc1	-2.2	-4.2*	0.36	-0.24	66	-19	-23
Cc1ccc(-n2c(CNc3ccc(F)cc3)nnc2SCC(=O)NCc2ccco2)cc1	0.4	0.46	-1.7	0.52	35	·	·
COC(=O)c1cc2sccc2n1CC(=O)N1CCCc2ccccc21	-0.045	1.9	-0.58	2.5	·	·	·
CC(=O)c1cc2c(cc1NC(=O)Nc1cccc(Cl)c1)OCCO2	0.076	19*	1.4	·	·	42	18
CC(=O)Nc1ccc(NC2=CC(=O)CC(C)(C)C2)cc1	0.22	11*	-0.41	-0.0082	36	?	-82
CCOC(=O)N1CCN(c2ncnc3c2[nH]c2ccc(OC)cc23)CC1	0.03	2.1*	0.001	1.2	·	?	-61
CC(C)Nc1nc(NC(C)(C)C)nc(Oc2ccc(=O)n(-c3ccccc3)n2)n1	·	·	·	·	7	·	·
CCOc1ccc(S(=O)(=O)n2ccc(C)n2)c2ccccc12	0.32	13*	0.78	0.17	·	-12	-20
CCCc1nc2oc(C(=O)OCC)c(N)c2c2c1COC(C)(C)C2	-0.22	-0.47	1.5	3.9	·	·	·
CCOC(=O)c1ccc(NC(=O)Nc2ccc(OC)c(OC)c2)cc1	-0.44	7.3*	-0.66	-1.7	-8	-22*	?
Cc1nc2ccccc2nc(C)c1=NO	·	·	·	·	2	·	·
COc1ccc(C2C(C(=O)NC(C)C)c3ccccc3C(=O)N2C)cc1OC (stereo not given)	1.4	3.4*	-0.02	0.76	3	-12	-24
CC(=O)Oc1ccc2cc(-c3nc4ccccc4n3C)c(=O)oc2c1	0.27	5.8*	3.5	-1	·	45	16
O=C(NC1(C(F)(F)F)C(=O)Nc2c1c(=O)[nH]c(=O)n2-c1ccccc1)c1cccnc1 (stereo not given)	0.026	-0.0051	-0.37	1.1	-14	·	·
c1ccc2c(c1)ccc1nnc(SCc3ccc4c(c3)OCO4)n12	·	·	·	·	26	·	·
c1ccc(CCn2c(C3CC3)nc3ccccc32)cc1	·	·	·	·	-8	·	·
CCOc1ccccc1C(=O)NCC(=O)OCC(=O)N1C(C)CCCC1C (stereo not given)	-0.3	-2.6*	-0.3	-0.12	29	?	-84*
CCOC(=O)c1cc2c(=O)n3cccc(C)c3nc2n(CCCOC)c1=NC(=O)c1cccnc1	-1.3	2.4*	-0.46	·	2	-23	-27
CCOC(=O)CC(=O)CSc1nc2c(c(C)c1C#N)CCC2	-1.2	-2.9*	-0.03	0.054	0	-8	-27
CC1(C)CC(=O)C2=C(C1)N(c1cccc(O)c1)C1=C(C2)C(=O)CC(C)(C)C1	-0.53	22*	1.1	5.6*	·	221*	170*
CC1=CCC2(CO)COC(c3ccccc3O)C1C2 (stereo not given)	·	·	0.35	-4.2	·	·	·
CCOC(=O)C1CCN(S(=O)(=O)c2cccc(-c3cn4cccc(C)c4n3)c2)CC1	-3*	2.3*	-0.79	-0.0035	·	-12	-35
CN(C)CCCNC(CC(=O)Nc1ccc(Cl)cc1)C(=O)O (stereo not given)	0.52	-0.3	0.95	·	·	·	·
CC(C)Oc1ccc(/C(O)=C2/C(=O)C(=O)N(CCCN3CCOCC3)C2c2ccncc2)cc1 (stereo not given)	-0.47	1.3	1.2	0.14	·	·	·
